Data reported in PubChem BioAssay AID1345083 (National Center for Advancing Translational Sciences (NCATS), 2018).
Screen size: about 94,000 compounds; about 6,200 (6.6%) were called active. Where a call stands in place of a potency, no number is given. Inconclusive results (about 31%) are left out. Calls come from the whole dose curve; as a rule, active = well fitted inhibition curve with a large enough effect; inconclusive = small, poorly fitted or top-dose-only effect; inactive = flat fitted curve, though single readings scatter. Only a selection was taken, and actives are over-represented in it overall.

Assay: Cytotoxic Profiling in HEK 293 Cell Line of Diverse Libraries Using Quantitative High-Throughput Screening; note: nearly all actives have a fitted effect of over 60% in size
Details: HEK 293 viability, ATP luminescence (CellTiter-Glo), 48-72 h; series mostly up to 115 µM
In short: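 HEK 293 cells seeded at 250 cells/well were exposed to compound for 48 or 72 hr at 37 degree Celsius. Viability taken as ATP content by CellTiter-Glo luminescence.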
Potency is the fitted concentration of half-maximal effect.

Row | Compound | Potency
1 | CC1=NOC2(CCN(Cc3ccncc3)CC2)C1 | inactive
2 | O=C(C1CCCC1)N1Cc2ccccc2CC2(CCCCN2CC2CCNCC2)C1 (stereo not given) | 25.1 µM (active)
3 | COc1cccc(CN2CCN(c3ncccc3Cl)CC2CCO)c1 (stereo not given) | inactive
4 | CN1CCCCCC1C(=O)NCc1cccnc1Oc1ccccc1F (stereo not given) | inactive
5 | Cc1nc(C)c(C(=O)N2CCCN(S(=O)(=O)c3ccccc3)CCC(=O)NCC2)s1 | inactive
6 | CC(=O)NC1(C)CCN(Cc2cccc(-c3ccc(C(=O)c4ccccc4)cc3)c2)C1 (stereo not given) | 39.8 µM (active)
7 | O=C([C@@H]1C[C@H](F)CN1S(=O)(=O)c1ccc(Cl)cc1)N1CCCCC1 | inactive
8 | FC(F)(F)c1cccc(-c2cc(C3=CCOCC3)c3cncn3c2)c1 | 100 µM (active)
9 | COCCC(=O)N1CCC2(CCC2NC(=O)COC)CC1 (stereo not given) | inactive
10 | COc1ccc(CC(=O)NC2CCCc3c2[nH]c2ccccc32)cc1 (stereo not given) | 35.5 µM (active)
11 | Cc1nc(-c2ccccc2OC2CN(S(=O)(=O)c3c(C)noc3C)C2)no1 | inactive
12 | CNC(=O)[C@@H]1C[C@@H](O)CN1C1CCN(C(=O)c2ccc(OC)c(F)c2)CC1 | inactive
13 | O=C(c1ccc(Cl)cc1Cl)N1CCC(c2nnc3n2C(C(=O)N2CCN(c4ncccn4)CC2)CC3)CC1 (stereo not given) | inactive
14 | O=C1NCCCCCCN(C(=O)Cc2cccnc2)[C@@H]2C[C@@H](c3nc(-c4cnccn4)no3)C[C@H]12 | inactive
15 | O=C1CCN(C(=O)C2CCN(C(=O)CCCc3ccccc3)CC2)CCCCCCN1 | inactive
16 | Cc1cccc(-c2cc(C3CCN(S(=O)(=O)c4cccc(C#N)c4)CC3)[nH]n2)c1 | 25.1 µM (active)
17 | CCCc1noc(-c2ccn3c(CNC(=O)c4ccc(N(C)C)cc4)nnc3c2)n1 | inactive
18 | CN(CCc1cn[nH]c1)c1ccc(-c2nc(-c3ccccc3F)no2)cn1 | 31.6 µM (active)
19 | CC(C)CCN1CCC2(CC1)C(=O)NCN2Cc1ccc(Cl)cc1 | inactive
20 | COc1ccc2ccc(OCc3nc(C(=O)N4CCC(=O)NCC4C)co3)cc2c1 (stereo not given) | 44.7 µM (active)
21 | COCc1cccc(C(=O)N2CC[C@@](C)(O)[C@@H](O)C2)n1 | inactive
22 | COc1ccccc1-c1onc(C)c1C(=O)NCc1ccc(Cl)cc1 | inactive
23 | O=C(c1ccc2c(c1)[nH]c(=O)n2C1CCC(O)CC1)N1CCc2ccccc2C1 (stereo not given) | inactive
24 | COc1ccc(-c2cc(N3CCCC(NC(=O)c4cccc(Cl)c4)C3)n[nH]2)cc1 (stereo not given) | 44.7 µM (active)
25 | O=C(CCCc1ccccc1)NCCC1CCN(C(=O)Nc2cc(F)cc(F)c2)CC1 | inactive

Row | Compound | Potency
26 | Cn1nccc1C(=O)N1CCCCCNC(=O)[C@@H]2CCC[C@@H]21 | inactive
27 | CN(C)C[C@@H]1CN(S(C)(=O)=O)C[C@H]1NC(=O)c1ccc(C#N)cc1 | inactive
28 | Cn1c(CNC(=O)Cn2nc3c(cc2=O)CCCC3)nc2ccccc21 | inactive
29 | Cn1c(=O)[nH]cc(CC(=O)N2CCn3nc(Cc4ccccc4)cc3C2)c1=O | inactive
30 | COc1cc(OC)cc(C(=O)N2CCCC(n3cc(-c4nc(C(C)C)no4)nn3)C2)c1 (stereo not given) | inactive
31 | COC(=O)C1=CN(CC(=O)Nc2cccc(OC)c2)S(=O)(=O)N=C1C | inactive
32 | Cn1cnc(S(=O)(=O)N2CCOCCNC(=O)[C@@H]3CCC[C@@H]32)c1 | inactive
33 | COc1cccc(CN2CCC(N3C(=O)c4c(c(C)nn4-c4ccccc4)C3C3CC3)CC2)c1 (stereo not given) | 35.5 µM (active)
34 | COc1ccccc1C(=O)N1CCC2(CCC(=O)N(Cc3ccccc3)CC2)CC1 | inactive
35 | O=C(NC1CC1)c1ccc(N2CC3CC(C2)[C@H]2CCCC(=O)N2C3)nc1 (stereo not given in full) | inactive
36 | O=C(Nc1cnc(-c2cccc(Cl)c2)nc1)c1ccc(F)cc1 | 44.7 µM (active)
37 | Cc1ccc2c(n1)N(C)[C@H](CO)CCN(Cc1ccccc1C)C2 | 89.1 µM (active)
38 | COc1ccc(C(=O)N[C@@H]2CCC[C@@H]2C(=O)NCc2cccc(OC)c2)cc1 | inactive
39 | Clc1ccc(-c2nnc3n2CCN(Cc2cccnc2)C3)cc1 | inactive
40 | CCCCCC(=O)Nc1nc2c(s1)C[C@@H]1[C@](C)(CO)[C@H](O)CC[C@@]1(C)[C@@H]2CC(=O)N1CCC(C(N)=O)CC1 | inactive
41 | CN(CCCNC1CCC2(CCNCC2)CC1)c1ccccc1 | 79.4 µM (active)
42 | O=C1CCCCC(CNC(=O)c2ccncc2)N1 (stereo not given) | inactive
43 | C=CCN(C)c1nc(C)nc2c1CCN(C(=O)N1CCOCC1)CC2 | inactive
44 | O=C(Cc1cccnc1)NC1CC(=O)N(Cc2cccc3ccccc23)C1 (stereo not given) | inactive
45 | O=C(NCc1ccc(Cl)nc1)c1cn2c(n1)CN(C(=O)c1cccnc1)CC2 | inactive
46 | Cc1ccc(CN2C(=O)[C@@H]3C[C@@H](O)CN3C3(CN(Cc4ccccn4)C3)C2=O)o1 | inactive
47 | CC(C)CN1C(=O)c2cccn2CC1C(=O)NC1CCS(=O)(=O)C1 (stereo not given) | inactive
48 | CC/C=C(\C)CN1CCC2(CC1)Cc1ccccc1CNC2=O | inactive
49 | O=[S+]1([O-])NCC2(CCN(CC3CC3)CC2)Oc2ncccc21 | inactive
50 | O=C(N1CCCC1c1nc(CCOCC2CC2)no1)C1(c2ccccc2)CC1 (stereo not given) | inactive

Row | Compound | Potency
51 | COc1ccc(CN2C=C(C(=O)OCc3nc(C)no3)C(C)=NS2(=O)=O)cc1 | inactive
52 | O=C1c2cnc(-c3ccc(O)c(F)c3)nc2OCCN1Cc1ccccc1 | inactive
53 | CC(=O)N1CCC(c2nnc3n2C(C(=O)NCCCc2ccccc2)CC3)CC1 (stereo not given) | inactive
54 | O=C(NCc1cccs1)c1nc(-c2cc(Cl)cc(Cl)c2)c2ccccn12 | inactive
55 | CC(=O)N1CCC(N2CCOC[C@H]2c2ncc(-c3ccc(Cl)s3)[nH]2)CC1 | inactive
56 | O=C(C1CCCN(c2ccnc3ccnn23)C1)N1CCCCC1 (stereo not given) | inactive
57 | Cc1cc(C[C@@H]2COC[C@@H]2NC(=O)CCCc2nc(-c3ccco3)no2)on1 | inactive
58 | CCc1ocnc1C(=O)NC1CC(c2cc(N3CCC(O)C3)ncn2)C1 (stereo not given) | inactive
59 | Cc1ccccc1CN1CCCn2nc(C)c(-c3cccnc3N3CCOCC3)c21 | 70.8 µM (active)
60 | CN(C)C(=O)c1cccnc1OC1CCN(S(=O)(=O)c2ccc(F)c(F)c2)C1 (stereo not given) | inactive
61 | Cc1ccc(N2CC(Cc3ccccc3)N(C(=O)c3ccnn3C)CC2=O)cc1 (stereo not given) | inactive
62 | O=C(Nc1ccccc1Cl)N1CCC(Oc2ncccc2C(=O)N2CCCCC2)C1 (stereo not given) | inactive
63 | C1CCC(COCCc2noc(C3CNC3)n2)C1 | 6.31 µM (active)
64 | O=C(c1ccc2c(c1)OCO2)N1CCC2(C1)C(=O)Nc1ccccc12 (stereo not given) | inactive
65 | O=C(NC1CCCC1)NC1CC(c2nnc(CO)n2C2CC2)C1 (stereo not given) | inactive
66 | CC(=O)NCc1nnc2n1C(C(=O)N1CCN(C)CC1)CC2 (stereo not given) | inactive
67 | O=C(c1ccc2nccn2c1)N1CCOCC1 | inactive
68 | CS(=O)(=O)N1CCCN(C(=O)CN2CCCCCC2)CCNC(=O)CC1c1ccccc1 (stereo not given) | inactive
69 | Cn1cccc1C(=O)N[C@H]1C[C@@H](C(=O)O)N(C(=O)CSCC(=O)N2C[C@@H](NC(=O)c3cccn3C)C[C@H]2C(=O)O)C1 | inactive
70 | CC1CCN(C(=O)c2ccccc2OCC2CCCN(Cc3cncs3)C2)CC1 (stereo not given) | inactive
71 | COc1cccc(CC(=O)NCCc2noc(-c3cccnc3)n2)c1 | inactive
72 | CCOc1ccccc1NC(=O)CN1C(=O)C(c2ccccc2)=NC12CCCC2 | 79.4 µM (active)
73 | COc1cccc(CC(=O)N2CCC(N3C(=O)CCC3C(=O)NCc3ccccc3)CC2)c1 (stereo not given) | inactive
74 | Cc1ccc(C(=O)N2CCC(CCC(=O)N3CCc4ccccc4C3)CC2)cc1 | 44.7 µM (active)
75 | O=[S+]([O-])(c1ccccc1)N1CCC2(CC(c3cccnc3)=NO2)C1 (stereo not given) | inactive

Row | Compound | Potency
76 | COc1cccc(CN2CCOC3CCN(C(=O)c4cccnc4)CC3C2=O)c1 (stereo not given) | inactive
77 | CN1CCN(c2nc3c(c(=O)[nH]2)CCN(Cc2cccc4[nH]ccc24)CC3)CC1 | inactive
78 | CN(Cc1ccccc1)C(=O)C[C@@H]1CCNC[C@@H]1Cc1cc(-c2ccc(C(C)(C)C)cc2)on1 | 14.1 µM (active)
79 | O=S(=O)(c1ccccc1)N1CCC(CCOc2ccccc2)C1 (stereo not given) | 79.4 µM (active)
80 | COC[C@@H]1CN(Cc2c(C)n[nH]c2C)C[C@H]1c1nc(C)no1 | inactive
81 | O=C(c1ccccc1)N1CCOc2ccc(CN3CCc4ccccc4C3)cc2C1 | 44.7 µM (active)
82 | COc1ccc2[nH]cc(CCNC(=O)C3CCCN(Cc4ccncc4)CCC(=O)NCC3)c2c1 (stereo not given) | inactive
83 | COc1cc(SC)ccc1C(=O)N[C@@H]1C=C(C(=O)N[C@H](Cc2ccccc2)C(N)=O)C[C@@H](O)[C@@H]1O | inactive
84 | CCc1nc(-c2c3n(c(=O)n(CC(=O)Nc4ccc(C)cc4)c2=O)CCCCC3)no1 | inactive
85 | O=C(c1ccc2nnc(C3CC3)n2c1)N1CCOCC1 | inactive
86 | COc1ccc(-c2ccccc2C(=O)N2CCC(NC(=O)Cc3ccc(F)cc3)CC2)nn1 | inactive
87 | COc1ccc(N2CC(c3noc(-c4ccc(C(C)(C)C)cc4)n3)CC2=O)cc1 (stereo not given) | 44.7 µM (active)
88 | O=C(Cn1nc2c(cc1=O)CCCC2)Nc1nc(-c2ccc3c(c2)OCO3)cs1 | inactive
89 | Cc1ncccc1C(=O)N1CCC2(CC1)CC(CO)N(C(=O)c1ccccc1)C2 (stereo not given) | inactive
90 | COc1ccccc1Nc1ccnc(N2CCC(NC(=O)NC(C)C)CC2)n1 | inactive
91 | CC(=O)N1CCc2[nH]cnc2C12CCN(C(=O)c1ccc(=O)[nH]c1)CC2 | inactive
92 | Cc1ccc(C2Cn3cnc(C(=O)N4CCC(C(=O)NCc5cccc(Cl)c5)CC4)c3CO2)cc1 (stereo not given) | inactive
93 | CSc1cccc(CN(C)C(=O)CC2COCCN2)c1 (stereo not given) | inactive
94 | NCc1ccc(-c2cncnc2)cc1 | inactive
95 | O=C(Nc1ccccc1)N1CCN2C(=O)N(Cc3ccc(F)cc3)C[C@H]2C1 | inactive
96 | CCOc1ccc(CN2CCN(CC(N)=O)CC2CCO)cc1 (stereo not given) | inactive
97 | CNC(=O)[C@@H]1CN(Cc2ccncc2)C[C@H]1COC | inactive
98 | C#CCNC(=O)C[C@@H]1O[C@H](CNC(C)=O)[C@@H](O)[C@H]1O | inactive
99 | COCCOC1CCOC2(CCN(C(=O)C3(c4ccc(OC)cc4)CC3)CC2)C1 (stereo not given) | inactive
100 | CCNC(=O)N1CCC(n2c(C)cnc2C2CC2)CC1 | inactive
